Data reported in PubChem BioAssay AID1159580 (chemical genetic matrix, 2015).
Where “and” joins values, the source holds several entries; their conditions need not be identical. Equal values may be shown once. Screen size: about 5,500 compounds; about 2,000 (36%) were called active. Not shown: some 18% with an inconclusive outcome. Rule as the data show it: active = normalized growth mostly below about 0.91 (no sharp cut-off); inconclusive = no clear call, values can overlap the other calls; inactive = mostly above about 0.92. This is one part of the list.

Test: chemical genetic growth profiling, strain panel (AID 1159580);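 also: tested at 20 µM; growth read once vehicle control cultures reached saturation at 30 °C; 1 = growth at the plate median or of vehicle wells; lower values mean less growth of the strain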
Conditions: S. cerevisiae deletion strains, growth OD

Measured: normalized growth

CCCCCC/C=C\CCCCCCCc1cccc(O)c1C(=O)O
active: locus YER155C, strain BEM2 (second series), hits give low values 0.843 | locus YMR058W, strain fet3, hits give low values 0.734 | locus YMR125W, strain sto1, hits give low values 0.852
inactive: locus YAL013W, strain DEP1, hits give low values 1.08 | locus YAL021C, strain ccr4, hits give low values 0.972 | locus YAL026C, strain drs2, hits give low values 0.979 | locus YAL030W, strain snc1, hits give low values 0.974 | locus YBL061C, strain skt5, hits give low values 0.98 | locus YBR009C, strain hhf1, hits give low values 0.997 | locus YBR021W, strain FUR4, hits give low values 0.929 | locus YBR023C, strain chs3, hits give low values 0.967 | locus YBR171W, strain sec66, hits give low values 1.05 | locus YBR229C, strain ROT2, hits give low values 0.988 | locus YBR231C, strain swc5, hits give low values 0.942 | locus YBR279W, strain paf1, hits give low values 0.984 | locus YCL011C, strain gbp2, hits give low values 0.95 | locus YCL016C, strain dcc1, hits give low values 0.989 | locus YCL029C, strain bik1, hits give low values 0.985 | locus YCL061C, strain MRC1, hits give low values 0.989 | locus YCL069W, strain vba3, hits give low values 0.938 | locus YCR088W, strain abp1, hits give low values 0.972 | locus YDL005C, strain med2, hits give low values 0.958 | locus YDL035C, strain GPR1, hits give low values 1.05 | locus YDL040C, strain nat1, hits give low values 0.967 | locus YDL074C, strain BRE1, hits give low values 0.992 | locus YDL101C, strain DUN1, hits give low values 1.01 | locus YDL185W, strain tfp1, hits give low values 1.01 | locus YDL192W, strain arf1, hits give low values 1 | locus YDR001C, strain nth1, hits give low values 0.983 | locus YDR069C, strain doa4, hits give low values 0.971 | locus YDR101C, strain arx1, hits give low values 0.987 | locus YDR137W, strain rgp1, hits give low values 0.939 | locus YDR150W, strain NUM1, hits give low values 1.04 | locus YDR159W, strain sac3, hits give low values 0.974 | locus YDR162C, strain NBP2, hits give low values 1.06 | locus YDR195W, strain ref2 0.975 | locus YDR297W, strain sur2, hits give low values 0.979 | locus YDR318W, strain mcm21, hits give low values 0.995 | locus YDR334W, strain swr1, hits give low values 0.956 | locus YDR335W, strain msn5, hits give low values 0.975 | locus YDR388W, hits give low values 1.01 | locus YDR392W, strain spt3, hits give low values 0.813 | locus YDR502C, strain sam2, hits give low values 1.01 | locus YEL003W, strain gim4, hits give low values 0.982 | locus YEL037C, strain rad23, hits give low values 0.965 | locus YEL061C, strain CIN8 (second series), hits give low values 0.953 | locus YEL061C, strain CIN8, hits give low values 1.01 | locus YER015W, strain faa2, hits give low values 0.982 | locus YER016W, strain bim1, hits give low values 0.976 | locus YER110C, hits give low values 0.981 | locus YER111C, strain swi4, hits give low values 0.947 | locus YER155C, strain BEM2, hits give low values 0.991 | locus YER167W, strain BCK2, hits give low values 1.01 | locus YFR010W, strain ubp6, hits give low values 0.993 | locus YGL078C, strain dbp3, hits give low values 0.995 | locus YGL086W, strain mad1, hits give low values 0.989 | locus YGL167C, strain pmr1, hits give low values 0.966 | locus YGL173C, strain kem1, hits give low values 0.976 | locus YGL227W, strain vid30, hits give low values 0.955 | locus YGL240W, strain doc1, hits give low values 0.976 | locus YGL248W, strain PDE1, hits give low values 1.01 | locus YGL253W, strain hxk2, hits give low values 0.975 | locus YGR135W, strain pre9, hits give low values 1.03 | locus YGR252W, strain gcn5, hits give low values 1.04 | locus YHR013C, strain ard1, hits give low values 0.956 | locus YHR027C, strain rpn1, hits give low values 0.992 | locus YHR030C, strain SLT2, hits give low values 1 | locus YHR079C, strain IRE1 (second series), hits give low values 0.992 | locus YHR079C, strain IRE1, hits give low values 1.01 | locus YHR094C, strain hxt1, hits give low values 0.992 | locus YHR129C, strain ARP1, hits give low values 0.998 | locus YHR142W, strain chs7, hits give low values 0.974 | locus YHR200W, strain rpn10, hits give low values 1 | locus YIL066C, strain RNR3, hits give low values 1.03 | locus YIL073C, strain SPO22, hits give low values 1.3 | locus YIL125W, strain kgd1, hits give low values 0.994 | locus YIR030C, strain dcg1, hits give low values 0.995 | locus YJL092W, strain hpr5, hits give low values 0.941 | locus YJL095W, strain BCK1 (second series), hits give low values 0.97 | locus YJL095W, strain BCK1, hits give low values 0.991 and 0.952 | locus YJL115W, strain asf1, hits give low values 0.972 | locus YJL129C, strain trk1, hits give low values 0.914 | locus YJL134W, strain LCB3, hits give low values 1 | locus YJL154C, strain vps35, hits give low values 0.971 | locus YJL164C, strain tpk1, hits give low values 0.999 | locus YJL166W, strain qcr8, hits give low values 0.976 | locus YJL168C, strain set2, hits give low values 0.988 | locus YJL187C, strain SWE1 (second series), hits give low values 0.997 | locus YJR043C, strain POL32, hits give low values 1.06 | locus YJR066W, strain TOR1, hits give low values 0.968 | locus YKL009W, strain mrt4, hits give low values 1.02 | locus YKL068W, hits give low values 1.01 | locus YKL085W, strain MDH1 (second series), hits give low values 0.997 | locus YKL085W, strain MDH1, hits give low values 0.997 | locus YKL160W, strain elf1, hits give low values 0.997 | locus YKL190W, strain CNB1, hits give low values 1.06 | locus YKR001C, strain vps1, hits give low values 0.989 | locus YKR026C, strain gcn3, hits give low values 0.961 | locus YKR091W, strain srl3, hits give low values 0.978 | locus YLL001W, strain dnm1, hits give low values 0.988 | locus YLL026W, hits give low values 0.974 | locus YLL041C, strain sdh2, hits give low values 0.989 | locus YLR027C, strain aat2, hits give low values 0.986 | locus YLR039C, strain RIC1, hits give low values 1.01 | locus YLR058C, strain SHM2, hits give low values 1 | locus YLR102C, strain apc9, hits give low values 0.987 | locus YLR113W, strain HOG1, hits give low values 0.946 | locus YLR221C, strain rsa3, hits give low values 0.944 | locus YLR258W, strain gsy2, hits give low values 0.957 | locus YLR262C, strain YPT6 (second series), hits give low values 0.939 | locus YLR262C, strain YPT6, hits give low values 0.977 | locus YLR268W, strain sec22, hits give low values 0.991 | locus YLR320W, strain mms22, hits give low values 0.951 | locus YLR330W, strain CHS5, hits give low values 1.06 | locus YLR342W, strain FKS1 (second series), hits give low values 1.03 | locus YLR342W, strain FKS1, hits give low values 0.964 | locus YLR357W, strain rsc2, hits give low values 0.953 | locus YLR370C, strain arc18, hits give low values 0.969 | locus YLR371W, strain rom2, hits give low values 1 | locus YLR384C, strain iki3, hits give low values 0.97 | locus YLR418C, strain cdc73, hits give low values 0.953 | locus YML016C, strain PPZ1, hits give low values 0.989 | locus YML032C, strain rad52, hits give low values 1.02 | locus YML120C, strain ndi1, hits give low values 0.973 | locus YML124C, strain tub3, hits give low values 0.985 | locus YMR078C, strain ctf18, hits give low values 0.999 | locus YMR129W, hits give low values 0.963 | locus YMR205C, strain PFK2, hits give low values 1.02 | locus YMR223W, strain ubp8, hits give low values 1.01 | locus YMR231W, strain pep5, hits give low values 0.999 | locus YMR263W, strain SAP30, hits give low values 1.03 | locus YMR307W, strain GAS1, hits give low values 1.01 | locus YNL067W, strain RPL9B, hits give low values 1.03 | locus YNL071W, strain lat1, hits give low values 0.97 | locus YNL183C, strain NPR1, hits give low values 0.923 | locus YNL209W, strain ssb2, hits give low values 0.974 | locus YNL233W, strain BNI4, hits give low values 1.01 | locus YNL248C, strain rpa49, hits give low values 0.983 | locus YNL250W, strain rad50, hits give low values 0.982 | locus YNL271C, strain bni1, hits give low values 0.99 | locus YNL298W, strain CLA4, hits give low values 1.01 | locus YNL307C, strain MCK1, hits give low values 0.995 | locus YNL322C, strain KRE1 (second series), hits give low values 0.949 | locus YNL322C, strain KRE1, hits give low values 1 | locus YNR049C, strain mso1, hits give low values 0.973 | locus YNR052C, strain pop2, hits give low values 1.01 | locus YOL012C, strain htz1 0.359 | locus YOL147C, strain pex11, hits give low values 0.99 | locus YOR001W, strain rrp6, hits give low values 0.927 | locus YOR061W, strain CKA2, hits give low values 0.992 | locus YOR069W, strain VPS5, hits give low values 0.995 | locus YOR070C, strain gyp1, hits give low values 0.975 | locus YOR080W, strain dia2, hits give low values 0.988 | locus YOR083W, strain WHI5, hits give low values 1 | locus YOR106W, strain vam3, hits give low values 0.985 | locus YOR136W, strain idh2, hits give low values 0.988 | locus YOR144C, strain elg1, hits give low values 0.994 | locus YOR184W, strain ser1, hits give low values 0.999 | locus YOR231W, strain MKK1, hits give low values 0.997 | locus YOR265W, strain rbl2, hits give low values 0.987 | locus YOR270C, strain vph1, hits give low values 1.01 | locus YOR290C, strain snf2, hits give low values 1 | locus YOR316C, strain cot1, hits give low values 0.986 | locus YPL051W, strain arl3, hits give low values 0.974 | locus YPL078C, strain atp4, hits give low values 0.971 | locus YPL106C, strain sse1, hits give low values 1.01 | locus YPL240C, strain hsp82, hits give low values 0.959 | locus YPL241C, strain CIN2, hits give low values 0.997 | locus YPL256C, strain CLN2, hits give low values 0.981 | locus YPR119W, strain clb2, hits give low values 0.985 | locus YPR141C, strain kar3, hits give low values 0.982 | locus YPR163C, strain tif3, hits give low values 0.99 | locus YPR167C, strain met16, hits give low values 1 | strain wtn01, hits give low values 0.995
